# Source: PubChem (several laboratories)
# Hits are enriched below; roughly 27% of the tested compounds scored in any of these assays.
# CYP2C19 activ: cytochrome P450 2C19 (human) activation; recombinant CYP2C19, luciferin-H EGE luminescence; hits give high values; 0 = fully inhibited enzyme, 1 = untreated enzyme; 96,000 tested, under 10 active; P33261; activation factor at 5 µM;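 active = activation factor of at least 2 at 5 µM in the primary screen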;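 also: 0 = wells with 2.5 mM tranylcypromine and 1 = vehicle-only wells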
# CYP2C9 inh: human CYP2C9 inhibition; 96,000 compounds, 20% hits; P11712; CYP2C9 Supersomes, luciferin-H conversion, luminescence; inhibition, % at 5 µM;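 active = blocking of liver enzyme CYP2C9 beyond about 50% at 5 µM, limit read from the data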
# Target sequence (P11712 whole entry, looked up): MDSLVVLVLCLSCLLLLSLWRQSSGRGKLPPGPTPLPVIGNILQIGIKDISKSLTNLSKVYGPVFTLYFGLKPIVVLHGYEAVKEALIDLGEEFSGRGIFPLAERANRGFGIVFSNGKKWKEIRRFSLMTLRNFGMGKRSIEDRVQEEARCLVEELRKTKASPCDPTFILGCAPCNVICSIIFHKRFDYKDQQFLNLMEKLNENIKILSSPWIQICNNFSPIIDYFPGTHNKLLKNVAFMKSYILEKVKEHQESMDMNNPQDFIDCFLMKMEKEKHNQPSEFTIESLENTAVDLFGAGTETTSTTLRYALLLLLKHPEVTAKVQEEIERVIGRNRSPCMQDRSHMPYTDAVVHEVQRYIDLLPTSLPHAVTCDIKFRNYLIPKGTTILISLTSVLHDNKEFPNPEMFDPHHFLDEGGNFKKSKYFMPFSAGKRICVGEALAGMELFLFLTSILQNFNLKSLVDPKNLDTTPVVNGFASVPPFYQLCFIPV
# sEH act: increases human soluble epoxide hydrolase activity; 91,000 compounds, 0.04% hits; activation, % at 2 µM; P34913; purified human sEH enzymatic activity, activator screen; in the data active = activation above about 37%
# CYP2C19 inh: blocks human cytochrome P450 2C19; CYP2C19 Supersomes, luciferin-H EGE luminescence, 30 min; 96,000 compounds, 21% hits; P33261; inhibition, % at 5 µM;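 active = CYP2C19 inhibition above a set limit at 5 µM in the primary screen, cut at about 50% in these data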;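 also: plate controls were negative control wells for no effect and 2.5 mM tranylcypromine positive control for full effect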
# CYP2C9 act: CYP2C9 (human) activation; 96,000 compounds, 1.4% hits; recombinant CYP2C9, luciferin-H conversion, luminescence; hits give high values; factor 1 = untreated enzyme, 0 = blocked; activation factor at 5 µM;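 active = activation factor of 2 or more for CYP2C9 at a 5 µM dose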;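 also: 0 = sulfaphenazole-blocked wells and 1 = vehicle-only wells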
# sEH inhibitor: soluble epoxide hydrolase (human) inhibition | P34913 | recombinant human sEH enzymatic activity assay | inhibition, % at 2 µM | 91,000 compounds, 0.34% hits | AID 707; in the data active = inhibition above about 80%
# Starred values were filed as active, the others as inactive; / = no result shown.
SMILES,CYP2C19 activ,CYP2C9 inh,sEH act,CYP2C19 inh,CYP2C9 act,sEH inhibitor
Cc1cc(C)nc(-n2nc(C)c(Sc3ccc(F)cc3)c2N)n1,0.2,65.7*,6.6,79.4*,0.3,-5.2
CCN(CCCNc1ncnc2nc[nH]c12)c1cccc(C)c1,0.2,78.0*,/,83.0*,0.2,/
CC(=O)OCCN(CCOC(C)=O)c1c(C)[nH]c(=O)[nH]c1=O,1,7.6,/,-2.8,0.9,/
CN(C)C(=O)c1ccccc1-c1ccccc1,0.8,5.8,1.6,22.6,0.9,-3.5
COc1ccc(/C=C/C(=O)c2ccc(NC(=O)c3cccs3)cc2)cc1OC,0.7,71.9*,0.0,33.7,0.3,1.1
O=C1C2C3C=CC(C3)C2C(=O)N1c1ccc2c(c1)OCO2 (stereo unspecified),0.9,-7.8,/,8.5,1.1,/
COc1ccc(F)cc1S(=O)(=O)Nc1ccc(C)cc1,0.6,56.9*,-5.7,40.4,0.4,5.8
COC(/C=C/Nc1ccc(C)cc1)=C(C#N)C#N,1.1,2.7,6.8,-7.9,1,-4.9
Cc1ccc(C2CC(C(F)(F)F)n3ncc(C(=O)NCc4ccco4)c3N2)cc1 (stereo unspecified),0.7,25.4,15.1,25.8,0.7,-16.0
COc1ccc(NC(=O)CN(C)S(=O)(=O)c2ccccc2)cc1,0.4,54.6*,8.0,61.5*,0.5,-10.6
CCCCn1c2c(c3ccccc31)CCc1nonc1-2,1.1,-0.5,0.6,-5.1,1,-1.6
CCc1nnc(NC(=O)C2c3ccccc3Oc3ccccc32)s1,/,/,10.5,/,/,-5.9
CCOc1ccc(NC(=O)NCCN2C(C)CCCC2C)cc1 (stereo unspecified),1,-3.9,3.3,-3.9,1,-1.9
O=C(O)C1C2CCC(O2)C1C(=O)Nc1cnn(Cc2ccccc2)c1 (stereo unspecified),0.2,19.5,10.0,82.7*,0.8,-9.0
CCC(C)C(=O)Nc1nc(C)c(-c2csc(Nc3ccccc3OC)n2)s1 (stereo unspecified),0.7,63.3*,-13.3,27.3,0.4,14.0
O=c1[nH]c(NCc2ccccc2)nc2c1CCCC2,0.9,25.7,5.7,5.5,0.7,-7.2
O=S(=O)(Cc1ccccc1)N1CCc2ccccc2C1,0,-269.8,-0.4,96.6*,3.7*,2.4
CCOC(=O)/C(=C\c1ccccc1)C(=O)c1cc(C(C)=O)c(Nc2ccccc2)s1,0.1,98.2*,20.8,91.6*,0,-20.6
O=c1nc(-c2ccccc2)c2cc(Cl)ccc2[nH]1,1.1,9.5,9.4,-7.6,0.9,-8.3
O=C1OC(C(=O)O)Cc2ccccc21 (stereo unspecified),/,/,6.2,/,/,-2.2
O=C(N/N=C\c1ccc(Sc2ccccn2)o1)c1cccc(Br)c1,0.2,82.1*,-75.3,83.9*,0.2,75.5
COC(=O)c1ccccc1NC(=O)CSc1nnc(-c2ccoc2C)n1C,0.3,32.5,1.1,74.2*,0.7,-0.6
O=S(=O)(Cc1cc(Oc2ccccc2)nc(-c2ccccc2)n1)c1ccccc1,0.4,61.2*,-4.9,58.8*,0.4,2.5
O=C(Nc1ccc(N2CCN(Cc3ccccc3Cl)CC2)cc1)c1cccnc1,1,21.4,-7.5,3.5,0.8,10.2
Brc1ccc(-c2noc(COc3ccc4c(c3)CCC4)n2)o1,0.8,64.2*,/,19.8,0.4,/
SMILES,CYP2C19 activ,CYP2C9 inh,sEH act,CYP2C19 inh,CYP2C9 act,sEH inhibitor
Cc1c(C#N)c(N)c(C(=O)c2ccccc2)n1Cc1ccccc1,0,75.8*,7.2,99.3*,0.2,-5.7
Cc1ccc(C(N)=O)cc1S(=O)(=O)Nc1cccc(C)c1C,0,34.7,-6.3,99.4*,0.7,6.4
CCOC(=O)C1=C2SCC(=O)N2C(N)=C(C#N)C1,0.9,-3.5,14.3,7.1,1,-16.1
NNC(=O)CNC(c1ccccc1)c1cc(Br)ccc1NC(=O)c1ccccc1Br (stereo unspecified),0.6,58.2*,-4.2,38.3,0.4,6.8
COc1ccccc1-n1c(SCC(=O)N2CCCCC2)nnc1-c1ccccc1O,0.7,34.9,/,26.7,0.7,/
C/C(N)=C(/C#N)C(=O)COC(=O)COc1ccc(Cl)cc1C,0.8,4.5,4.9,20.6,1,-4.0
CCOc1ccc(-n2c(COc3ccc(C)cc3)nnc2SCC(N)=O)cc1,0.1,38.3,-4.3,91.2*,0.6,3.2
Cc1ccc2[nH]c(=O)c(CN(CC3CCCO3)C(=O)c3ccncc3)cc2c1 (stereo unspecified),0,84.3*,3.0,97.8*,0.2,0.9
Cc1ccc(-c2nnc(Nc3ccccc3)o2)cc1,0.6,22.4,/,44.9,0.8,/
CCC(Sc1nc2cc3c(cc2c(=O)n1Cc1ccco1)OCO3)C(=O)Nc1cccc(OC)c1 (stereo unspecified),0.8,60.0*,-5.3,24.1,0.4,5.8
CC(Sc1nnc2c(n1)C1(C)CCC2C1(C)C)C(=O)Nc1ccccc1 (stereo unspecified),0.9,44.3,-2.3,12.3,0.6,4.5
CCn1c(SCC(=O)NCc2ccccc2)nc2c(c1=O)SC(C)C2 (stereo unspecified),0.7,61.2*,/,30.2,0.4,/
COC(=O)Nc1ccc(S(=O)(=O)Nc2cccc3ccccc23)cc1,/,/,-3.2,/,/,4.4
Cn1c(=O)n(C)c2cc([N+](=O)[O-])c(N3CCN(S(=O)(=O)c4ccc(C(C)(C)C)cc4)CC3)cc21,0.7,62.2*,-0.2,29.4,0.4,-1.7
Cc1ccc(-n2c(CNc3ccc(F)cc3)nnc2SCC(=O)NCc2ccco2)cc1,0.7,61.0*,4.6,34.8,0.4,-3.8
O=C(CCCOc1ccccc1)N1CCN(c2ccccn2)CC1,0.2,69.0*,-9.8,79.8*,0.3,14.4
CCOCCCn1c(=N)c(C(N)=S)cc2c(=O)n3cccc(C)c3nc21,0.9,6.3,-2.0,9.3,0.9,4.5
COc1ccccc1N=c1sc2ccccc2n1C,0.2,42.5,-0.1,77.1*,0.6,3.0
COc1ccccc1OCc1nc2c3c(-c4ccccc4)c(-c4ccccc4)oc3ncn2n1,/,/,17.9,/,/,-20.1
CCOC(=O)CC(=O)Nc1nnc(C(C)C)s1,1,3.3,-3.8,3.6,1,4.7
Clc1ccc(CSc2nnc(-c3cccnc3)n2Cc2ccco2)c(Cl)c1,0.2,62.1*,14.7,75.4*,0.4,-12.8
CC(=O)Nc1nc(SCCCc2ccccc2)n[nH]1,0.2,18.8,3.7,80.4*,0.8,-4.8
CCOC(=O)CCc1c(C)c2ccc(OC(C)C(=O)OCC)c(C)c2oc1=O (stereo unspecified),0.8,49.9,3.8,16.8,0.5,-5.8
O=C(CCC(=O)c1cccs1)Nc1ccc(F)c(F)c1F,0.3,-3.5,-8.1,65.8*,1,7.2
O=C(NNC1CC(=O)N(c2ccc3c(c2)OCCO3)C1=O)c1ccccc1 (stereo unspecified),0.9,6.5,-2.1,5.6,0.9,4.0
Oc1c(C(Nc2nc3ccccc3s2)c2ccco2)ccc2cccnc12 (stereo unspecified),0.7,73.4*,-2.4,33.5,0.3,5.2
CCN(CC)CCn1c(NCc2ccc(OC)cc2)nc2ccccc21,1.1,-3.3,-6.9,-7.3,1,6.5
COc1ccc(C2=NC(C(F)(F)F)(C(F)(F)F)c3c(n(C)c(=O)n(C)c3=O)N2)cc1,1.1,20.5,2.9,-13.7,0.8,-0.3
Cc1ccc(-c2cc(-c3cccs3)[nH]n2)c(O)c1,0.8,37.3,6.4,19.4,0.6,-3.8
